# From PubChem
# Sampled rows, rich in hits. Any-hit rate of the full collection: about 3.8%.
# HT1080 IDH1KD tx = toxicity to HT-1080 IDH1 knockdown cells (counter line). Potency, µM (top dose mostly 46.1 µM), inactives show top-dose activity, negative = toxicity, usual class: cytotoxic. hit rate 2% among 360,000. HT-1080 IDH1 knockdown viability, ATP luminescence, 48 h;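 further: 0% = DMSO wells and -100% = cell-free medium wells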
#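 IDH1KD HT-1080 cells, 750/well, RPMI + 5% FBS; compound pinned after 2 h settling; 48 h, 37 °C; CellTiter-Glo luminescence; % activity normalised to DMSO and no-cell wells; curves fitted, classed by r2 and efficacy.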
# HT1080-NT tox = kills 2HG-producing HT-1080-NT fibrosarcoma cells. HT-1080-NT fibrosarcoma viability, CellTiter-Glo ATP luminescence, 48 h. hit rate 1.6% among 360,000. Potency, µM (top dose mostly 46.1 µM), for the others: top-dose activity, negative = less viability, hits mostly cytotoxic;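 further: NT is the 2HG producing partner of a matched IDH1 knockdown line; 0% = DMSO-treated cells and -100% = media-only wells without cells; nearly all actives have a fitted effect of over 55% in size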
#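 Compounds were tested in concentration-response format on HT-1080-NT cells for 48 hours at 37 degrees C. Cell viability came from CellTiter-Glo luminescence; curves were classified by r2, response magnitude and activity.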
# S2 tox = viability counter-screen for ATXN expression inhibitors. S2 cells (HEK-293 line with an ATXN2-luciferase reporter) viability, CellTiter-Fluor protease fluorescence, 24 h. Potency, µM (top dose mostly 56.7 µM), usual class: cytotoxic. hit rate 0.49% among 400,000. AID 651635; further: nearly all actives have a fitted effect of over 40% in size
# HepG2 viability = HepG2 cytotoxicity, counter-screen for TGF-b inhibitors; HepG2 CAGA-GFP viability, ATP luminescence, 18 h; Potency, µM (titrated, usually from 46.1 µM), for the others: at the top dose activity change, negative = cytotoxicity, most hits filed as cytotoxic; hit rate 0.76% among 410,000; AID 588856
#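 HepG2 CAGA-GFP cells (1000/well, DMEM with 1% FBS) received compound, then TGF-beta at 500 pg/mL final, and were incubated 18 hours at 37 degrees C. Viability was read by CellTiter-Glo luminescence. Media-only wells were set as complete cell-killing and DMSO as no toxicity.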
# ATXN2 expr inh = reduces ATXN2 reporter expression in HEK-293 cells | HEK-293 ATXN2-luciferase reporter, luminescence, 24 h | AID 1745845 | Potency, µM (titrated, usually from 57 µM), for the others: top-dose activity change, negative = inhibition, most hits filed as inhibitors | hit rate 0.72% among 360,000; further: on the % scale 0 is the no-effect control and ±100 the full control effect; nearly all actives have a fitted effect of over 55% in size
#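 ATXN2-luciferase reporter cells (luciferase flanked by upstream and downstream ATXN2 gene portions) were treated 24 h at 37 °C with compounds at up to 57 uM. SteadyGlo luminescence gave expression; GF-AFC fluorescence gave viability.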
# TGFb SMAD3 inh = blocks TGF-b signaling. HepG2 CAGA-GFP TGF-b/SMAD3 reporter, GFP fluorescence, 18 h; TGF-beta stimulated, 500 pg/mL final. hit rate 1.2% among 410,000. Potency, µM (top dose mostly 46.1 µM), inactives show top-dose activity, negative = inhibition, most hits filed as inhibitors; further: on the % scale 0 is the no-effect control and ±100 the full control effect; nearly all actives have a fitted effect of over 65% in size
#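 First, reporter cells (HEPG2 CAGA-GFP) rested 2 h at 37 degrees C. Next, compounds were pinned in and TGF-beta added to 500 pg/mL final. After 18 h, GFP was imaged per cell and summed per well.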
# * hit, by the source's call; i = inactive; ? = inconclusive; nt = no result given; ! = a repeat was not active; [ ] = remark or other dose. The call rests on the fitted dose curve; in most records, active means well fitted curve in the direction sought with a large enough effect; inconclusive means small, poorly fitted or top-dose-only effect, or another doubt; inactive means no such curve, though single readings can be large; an effect the other way counts as inactive or inconclusive. Potency means the concentration at half of the fitted maximal effect.
SMILES,HT1080 IDH1KD tx,HT1080-NT tox,S2 tox,HepG2 viability,ATXN2 expr inh,TGFb SMAD3 inh
NC(=S)N/N=C1/CCSc2ccc3ccccc3c21,?,26µM*,i,-20%,-19%,?
COc1ccc(S(=O)(=O)N2CCOCC2)cc1NC(=O)COc1ccc(C)cc1,-3%,0%,i,-4%,-12%,2%
COc1ccc(C(N)c2csc(Nc3cc(Oc4ccccc4)ncn3)n2)cc1 (stereo not drawn),?,?,?,-96%,?,?
CCN(CC)c1nc(OCCNC(=O)Nc2ccccc2)nc(N(CC)CC)n1,18µM*,21µM*,i,-59%,-8%,?
COc1ccccc1NCC(O)Cn1c2ccccc2c2ccccc21 (stereo not drawn),?,-29%,i,-115%,-17%,13µM*
CC1(C(=O)NCc2ccc(Cl)cc2)CCN1C(=O)Cc1ccc(Cl)cc1Cl (stereo not drawn),-17%,-15%,?,-22%,-16%,-24%
Cc1cc(NC(=O)COC(=O)c2ccc(S(=O)(=O)N3CCCc4ccccc43)cc2)no1,4.1µM*,4.1µM*,i,-12%,-19%,13%
C[n+]1c2n(c3ccccc31)N=C(c1ccc(Br)cc1)CS2,13µM*,?,?,-33%,?,-19%
COc1ccc(-c2nn3c(-c4cc(-c5ccccc5)n[nH]4)nnc3s2)cc1,nt,nt,nt,-14%,nt,-7%
Cc1[nH]nc2nc(SCC(=O)NC3CCCCC3)n(-c3ccc(Br)cc3)c(=N)c12,?,-4%,20µM*,6%,13µM*,-24%
Oc1c(C(c2ccccc2F)N2CCC3(CC2)OCCO3)sc2nc(-c3ccco3)nn12 (stereo not drawn),nt,nt,i,-4%,5%,-21%
COCCCNC(=O)c1ccc(Cn2c(=O)c3ccccc3n(Cc3ccccc3C)c2=O)cc1,16µM*,?,?,-32%,-34%,-30%
O=C1CCCc2cc(S(=O)(=O)NCC3CCC(C(=O)Nc4ccc(Cl)cc4)CC3)ccc2N1 (stereo not drawn),nt,nt,i,-28%,-16%,4%
CCc1nc2c(OCc3ccc(Cl)cc3Cl)cccn2c1N(C)C(=O)C1CC1,-20%,?,18µM*,-30%,?,?
O=C(Cn1nc(-c2ccccc2)c2ccccc2c1=O)Nc1ccc(O)cc1,4%,28%,i,-1%,nt,6%
O=C(CNC(=O)c1ccc2c(c1)OCO2)N/N=C(Br)/C=C/c1ccccc1,15µM*,?,?,17%,?,-12%
Cc1ccc(NC(=O)Nc2cccc([N+](=O)[O-])c2)cc1F,12µM*,15µM*,i,-32%,-25%,?
O=[N+]([O-])c1ccc(-c2cnc(SCc3ccccc3Cl)[nH]2)cc1,?,?,i,-32%,30%,-10%
Cn1cccc/c1=N\c1cccc[n+]1C,23µM*,-11%,i,-8%,nt,-31%
C[C@@H]1CC=C[C@H]2[C@H]1C(=O)N(Cc1ccccc1)[C@H]2c1ccoc1,-9%,-3%,i,-24%,-8%,?
Cc1cc2ccccc2n2c(SCC(=O)Nc3cccc(C(F)(F)F)c3)nnc12,nt,nt,i,-8%,4%,20%
CC(C)(C)[C@H]1CCC(=O)N([C@H](CSc2ccccc2)Cc2ccccc2)CC1,8%,15%,?,-21%,-15%,11µM*!
C=C(C)c1nc(Oc2ccccc2)nc(Oc2ccccc2)n1,?,?,nt,-93%,?,11µM*
CCOC(=O)N1CCN(CCC(=O)c2ccc(Cl)cc2)CC1,-18%,?,i,-59%,-3%,?
N/C(=N\OC(=O)/C=C/c1ccccc1Cl)c1ccccn1,8%,?,i,1%,16µM*,-3%
SMILES,HT1080 IDH1KD tx,HT1080-NT tox,S2 tox,HepG2 viability,ATXN2 expr inh,TGFb SMAD3 inh
Cc1c(-c2nsc(NC(=O)c3cccs3)n2)nnn1-c1ccc(Br)cc1,nt,nt,32µM*,-37%,?,-26%
COc1ccc2c(c1)C=C/C2=C/c1ccc(N(C)C)cc1,nt,nt,nt,-16%,nt,9%
Nc1nnc(-c2ccc([N+](=O)[O-])o2)s1,-18%,23µM*,?,-99%,-39%,?
Cc1cc(Nc2ncc(Cl)cc2Cl)n[nH]1,-12%,-1%,i,-1%,1%,2%
CCN1CCN(Cc2ccc(NC(=O)c3ccc(C)c(NC(=O)C(=O)c4c[nH]c5ccccc45)c3)cc2C(F)(F)F)CC1,15µM*,16µM*,14µM*,16µM*!,14µM*!,18µM*
CN(C)CCOc1ccc(-c2nc(-c3ccc4c(c3)CCC4=NO)c(-c3ccncc3)[nH]2)cc1,nt,nt,nt,nt,0%,nt
CC(C)Cc1cc(C(=O)Nc2ccc3c(c2)OCO3)no1,5.2µM*,?,?,-22%,20%,5%
CC(NC(=O)COC(=O)c1ccc(N(C)C)cc1)c1ccccc1 (stereo not drawn),18µM*,-21%,i,-13%,-20%[11.3 µM],-24%
COCCCNC1=C(Cl)C(=O)c2ccccc2C1=O,-8%,?,i,-71%,?,?
COc1ccc(-c2nc(CN3CCN(c4cc(C)nc(C)c4)CC3)c(C)o2)c2ccccc12,15µM*,13µM*,?,-92%,11µM*,?
COc1cccc(/C=C2/SC(=S)N(CC(=O)Nc3nccs3)C2=O)c1,nt,nt,nt,9%,nt,44%
CCCCN(CCCC)CC(O)c1cc(Cl)cc2c1-c1ccc(Cl)cc1/C2=C/c1ccc(Cl)cc1 (stereo not drawn),nt,nt,?,nt,25µM*,nt
OC(c1ccc2c(c1)CN(Cc1cccn1-c1cccnc1)CCO2)C1CCCCC1 (stereo not drawn),nt,nt,i,nt,nt,nt
COc1cc2c(cc1OC)CN(C(=O)CCNC(=O)c1ccc(Br)cc1)CC2,1%,3%,i,-5%,0%,0%
Cc1c(C(=O)NCC(C)(C)N2CCOCC2)cnn1-c1ncc2c(n1)-c1ccccc1CCC2,nt,nt,i,nt,nt,nt
COc1ccc([C@H]2CC(=O)C=C(c3cccc(Br)c3)C2)cc1,-1%,-5%,i,-7%,10%,?
O=C(/C(=C/O)N=Nc1ccc(Cl)cc1)c1ccncc1,21µM*,?,i,-100%,-32%,?
NC(=O)NS(=O)(=O)c1ccc(Cl)cc1,nt,nt,i,nt,8%,nt
Cc1ccc(S(=O)(=O)N2CCN(c3nc(-n4ccnc4)nc4ccccc34)CC2)cc1,19%,14%,nt,nt,nt,nt
CCOC(=O)c1c(C)[nH]c(C(C)=O)c1C,0%,3%,i,-13%,2%,-5%
